# Measurements reported in the supplement of paper PMC11634586.
# System: NCI-H1688
# Experiment: inhibition of cell viability relative to untreated control (fraction); higher = stronger growth inhibition, active = 0.5 or more
# Details: 30 µM; 24 h
# Procedure, shortened: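 Values are inhibition of cell viability expressed as a fraction, derived from viability normalised to untreated cells. NCI-H1688 small cell lung cancer cells in 96-well plates were exposed to a natural compound library (TargetMol) at 30 µM for 24 h at 37°C with 5% CO2, and Cell Counting Kit-8 absorbance at 450 nm was then read.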
row,Structure (SMILES),inhibition of cell viability
1,O=C(O)c1ccc(O)c(O)c1 [Protocatechuic acid],0.00558 (inactive)
2,OC[C@H]1O[C@H](OCC2O[C@@H](O)[C@H](O)[C@@H](O)[C@@H]2O)[C@H](O)[C@@H](O)[C@H]1O (some centres undefined) [Melibiose],-0.13 (inactive)
3,O=c1ccc2ccc(O)c(O)c2o1 [Daphnetin],-0.0337 (inactive)
4,CCCCCC=CCC=CCCCCCCCC(=O)OC(COC(=O)CCCCCCCCCCCCCCC)COP(=O)([O-])OCC[N+](C)(C)C [L-α-Phosphatidylcholine],0.136 (inactive)
5,CC[C@H](C)C(=O)O[C@H]1C[C@@H](C)C=C2C=C[C@H](C)[C@H](CC[C@@H]3C[C@@H](O)CC(=O)O3)[C@H]21 [Lovastatin],0.836 (active)
6,O=C(O)[C@H]1O[C@@H](Oc2cc3oc(-c4ccc(O)cc4)cc(=O)c3c(O)c2O)[C@H](O)[C@@H](O)[C@@H]1O [Breviscapin],0.262 (inactive)
7,C#C[C@]1(O)CC[C@H]2[C@@H]3CCc4cc(O)ccc4[C@H]3CC[C@@]21C [Ethynyl estradiol],0.639 (active)
8,CC(C)(O)CC[C@@H](O)[C@](C)(O)[C@H]1CC[C@@]2(O)C3=CC(=O)[C@@H]4C[C@@H](O)[C@@H](O)C[C@]4(C)[C@H]3CC[C@]12C [Ecdysterone],-0.0294 (inactive)
9,O=c1cc(-c2ccccc2)oc2ccccc12 [Flavone],0.149 (inactive)
10,C=C(C)[C@H]1CC=C(C)CC1 [(R)-(+)-Limonene],0.281 (inactive)
11,CC(=O)Oc1c(C)c(C)c2c(c1C)CCC(C)(CCC[C@H](C)CCC[C@H](C)CCCC(C)C)O2 (some centres undefined) [Vitamin E Acetate],-0.0362 (inactive)
12,COc1ccc(CCC(=O)c2c(O)cc(O[C@@H]3O[C@H](CO)[C@@H](O)[C@H](O)[C@H]3O[C@@H]3O[C@@H](C)[C@H](O)[C@@H](O)[C@H]3O)cc2O)cc1O [Neohesperidin Dihydrochalcone (Nhdc)],-0.0245 (inactive)
13,CC(C)=CCC[C@](C)(O[C@@H]1O[C@H](CO[C@@H]2O[C@H](CO)[C@@H](O)[C@H](O)[C@H]2O)[C@@H](O)[C@H](O)[C@H]1O)[C@H]1CC[C@]2(C)[C@@H]1[C@H](O)C[C@@H]1[C@@]3(C)CC[C@H](O[C@@H]4O[C@H](CO)[C@@H](O)[C@H](O)[C@H]4O[C@@H]4O[C@H](CO)[C@@H](O)[C@H](O)[C@H]4O)C(C)(C)[C@@H]3CC[C@]12C [Ginsenoside Rb1],-0.0384 (inactive)
14,CC(C)C[C@@H](NC(=O)[C@H](C)NC(=O)CNC(=O)[C@@H](NC=O)C(C)C)C(=O)N[C@@H](C)C(=O)N[C@@H](C(=O)N[C@H](C(=O)N[C@H](C(=O)N[C@@H](Cc1c[nH]c2ccccc12)C(=O)N[C@H](CC(C)C)C(=O)N[C@@H](Cc1c[nH]c2ccccc12)C(=O)N[C@H](CC(C)C)C(=O)N[C@@H](Cc1c[nH]c2ccccc12)C(=O)N[C@H](CC(C)C)C(=O)N[C@@H](Cc1c[nH]c2ccccc12)C(=O)NCCO)C(C)C)C(C)C)C(C)C [Gramicidin],0.981 (active)
